# Sampled rows, rich in hits. Any-hit rate of the full collection: about 7.5%.
# FLuc counter = qHTS profiling assay for firefly luciferase inhibitor/activator using purifed enzyme and Km concentrations of substrates (counterscreen for miR-21 project); Luciferin 4-monooxygenase (Photinus pyralis), P08659; purified FLuc, Km substrates, luminescence inhibition; Potency, µM (titrated, usually from 57.5 µM), for inactives: at the highest dose activity change, negative = inhibition, most hits filed as inhibitors; 360,000 compounds, 6.9% hits; AID 588342, 2011;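 further: plate controls were vehicle for no effect and reference inhibitor for full effect; nearly all actives have a fitted effect of over 55% in size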
# Target sequence (P08659 whole entry, looked up): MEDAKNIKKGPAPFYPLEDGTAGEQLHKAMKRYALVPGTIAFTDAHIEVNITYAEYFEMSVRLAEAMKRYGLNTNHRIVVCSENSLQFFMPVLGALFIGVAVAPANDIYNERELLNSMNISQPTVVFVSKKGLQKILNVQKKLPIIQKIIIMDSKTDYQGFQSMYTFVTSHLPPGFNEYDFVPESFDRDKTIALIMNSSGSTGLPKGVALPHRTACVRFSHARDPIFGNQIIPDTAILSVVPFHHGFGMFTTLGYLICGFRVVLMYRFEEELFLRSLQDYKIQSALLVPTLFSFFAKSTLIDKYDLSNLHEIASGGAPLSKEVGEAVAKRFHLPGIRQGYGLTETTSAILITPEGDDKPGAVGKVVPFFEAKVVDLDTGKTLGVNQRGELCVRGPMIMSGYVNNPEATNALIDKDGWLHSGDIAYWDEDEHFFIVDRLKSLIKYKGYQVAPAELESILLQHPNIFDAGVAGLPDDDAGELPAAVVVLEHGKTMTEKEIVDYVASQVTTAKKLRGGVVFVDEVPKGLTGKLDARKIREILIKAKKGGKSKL
#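 Purified P. pyralis luciferase (10nM final) with 10uM D-luciferin and 10uM ATP (Km levels) in 50mM Tris acetate pH 7.5, 10mM Mg acetate, 0.01% Tween-20, 0.05% BSA; qHTS 6-point titration, ~60 µM downward; luminescence read.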
# SMN2 splice up = qHTS Assay for Enhancers of SMN2 Splice Variant Expression; HEK293 SMN2-luciferase splicing reporter, luminescence, 30-36 h; Potency, µM (top dose mostly 46.1 µM), inactives show at the top dose activity change, positive = activation, hits mostly activators; 210,000 compounds, 2.8% hits; further: % of control where 0% means no effect; nearly all actives have a fitted effect of over 55% in size
#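 HEK293 cells carry an SMN2 minigene-luciferase reporter in which exon 7 inclusion puts luciferase in frame. Cells were seeded at 2000 cells/well, attached for 10-12 hours, then exposed to compounds for 30-36 hours at 37C before ONE-Glo luminescence.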
# ELG1 genotoxic = qHTS screen for small molecules that induce genotoxicity in human embryonic kidney (HEK293T) cells expressing luciferase-tagged ELG1 | HEK293T ELG1-luciferase reporter, luminescence, 16 h | Potency, µM (series often up to 46 µM), inactives show at the highest dose activity change, positive = activation, usual class: activators | 330,000 compounds, 1.3% hits; further: % of control where 0% means no effect; nearly all actives have a fitted effect of over 60% in size
#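 Genotoxicity was scored as increased ELG1-luciferase reporter signal, measured by ONE-Glo luminescence (30 min, room temperature). Compound or vehicle exposure of the HEK293T reporter cells lasted 16 hr at 37°C.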
# NPC1 promoter act = qHTS Assay for NPC1 Promoter Activators; Huh7 NPC1 promoter luciferase reporter, 24 h; Potency, µM (highest dose often 9.22 µM), inactives show at the highest dose activation, most hits filed as activators; 320,000 compounds, 2.4% hits; AID 485313, 2010; further: % of control where 0% means no effect; nearly all actives have a fitted effect of over 60% in size
#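 In 1536-well qHTS, Huh7 cells harboring an NPC1 promoter–luciferase construct received compound for 24 h; activation was quantified by luminescence following luciferase reagent addition.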
# Rab9 promoter act = qHTS Assay for Rab9 Promoter Activators | Potency, µM (titrated, usually from 9.22 µM), for inactives: at the highest dose activation, negative = inhibition, actives largely listed as activators | AID 485297, 2010 | 320,000 compounds, 2.8% hits | Huh7 Rab9 promoter-luciferase reporter, luminescence, 24 h; further: % of control where 0% means no effect; nearly all actives have a fitted effect of over 60% in size
#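 Steps: seed 1500 Huh7 Rab9-luc cells per well, rest 2 h at 37 °C; add compound in DMSO; incubate 24 h; add luciferase reagent, 10 min ambient; read luminescence.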
# Luc counter = Counterscreen for Luciferase (Kinase-Glo TM) Inhibition. Luciferin 4-monooxygenase (Photuris pensylvanica), Q27757. Kinase-Glo luciferase, ATP luminescence, 8 min. Potency, µM (titrated, usually from 38.3 µM), inactives show at the top dose activity change, negative = inhibition, actives largely listed as inhibitors. 200,000 compounds, 0.28% hits; further: on the % scale 0 is the no-effect control and ±100 the full control effect; nearly all actives have a fitted effect of over 60% in size
#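 Recombinant Kinase-Glo luciferase, 10 uM ATP (linear range), luciferin; imidazole pH 7.2 / KCl / MgCl2 / Tween / BSA buffer; 8 min RT; luminescence.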
# An asterisk follows results filed as active; ? = inconclusive; . = no result shown; ! = repeats disagree; [ ] = another dose, or the depositor's remark. The call rests on the fitted dose curve; in most records, active means well fitted curve in the direction sought with a large enough effect; inconclusive means small, poorly fitted or top-dose-only effect, or another doubt; inactive means no such curve, though single readings can be large; an effect the other way counts as inactive or inconclusive. Potency means the concentration at half of the fitted maximal effect.
SMILES,FLuc counter,SMN2 splice up,ELG1 genotoxic,NPC1 promoter act,Rab9 promoter act,Luc counter
O=C(NCc1cnc2ccccn12)C1CCC(=O)N(Cc2ccccc2F)C1 (stereo not given),1.4%,.,-2.0%,-5.2%,-5.1%,.
Cc1ccc(S(=O)(=O)Nc2cccc(-c3ccc(N4CCCCCC4)nn3)c2)c(C)c1,10.7µM*,.,?,?,?,.
COc1ccc2nc(N3CCCC(C(=O)NCCCN4CCN(C)CC4)C3)sc2c1 (stereo not given),16.9µM*,-1.9%,14.3%,0.1%,15.7%,-7.3%
c1ccc(-c2cn3nc(-c4ccccc4)cnc3n2)cc1,0.213µM*,2µM*,?,0.631µM*,0.447µM*,-6.4%
CC(=O)c1ccc(NC(=O)c2ccc3nc(-c4ccco4)c(-c4ccco4)nc3c2)cc1,12µM*,14.0%,-8.3%,-7.7%,-7.1%,-4.2%
COc1ccc(/C=C/C2=NN(C)C(=O)CC2)cc1,10.7µM*,11.2µM*,?,2µM*,2.82µM*,?
CCc1nc(Nc2ccc(N3CCN(C(C)=O)CC3)cc2)c2oc3ccccc3c2n1,?,.,-31.2%,5.0%,-2.5%,.
Cn1ccnc1SCC(=O)Nc1ccccc1,-15.2%,6.2%,1.8%,1.3%,-1.4%,-4.0%
CC1=NN(c2ccccc2)C(=O)/C1=C\c1cc(C)n(-c2cccnc2)c1C,2.69µM*,.,9.3%,-5.3%,-6.9%,.
COc1c(O)cc2oc(-c3ccc(O)cc3)cc(=O)c2c1O,0.849µM*,.,9.2µM*,?,?,.
CC(C)N1CC(C(=O)Nc2cccc([N+](=O)[O-])c2)CC1=O (stereo not given),6.1%,.,1.7%,-2.8%,-1.3%,.
CC1CCCN(C(=O)CNC(=O)c2cccs2)C1 (stereo not given),?,.,21.8%,3.98µM*,?,.
Nc1c(C(=O)Nc2ccccc2Br)sc2nc(-c3cccs3)ccc12,.,-5.7%,.,.,.,.
COCCN=C1NN=C(c2ccc(C)c([N+](=O)[O-])c2)CS1,15.1µM*,11.2µM*,18.3µM*,2.82µM*,4.47µM*,-1.1%
CCC(C)c1ccccc1OCC(=O)Nc1ccc(S(=O)(=O)Nc2cc(C)on2)cc1 (stereo not given),?,7.8%,.,.,.,.
Cn1nccc1C(=O)N1CCCC(N2CCN(Cc3ccc4c(c3)OCO4)CC2)C1 (stereo not given),7.4%,.,3.8%,0.4%,-9.7%,.
CCCCC/C=C\C[C@@H]1O[C@H]1C(O)/C=C\C/C=C\CCCC(=O)O (stereo not given in full),.,2.0%,.,.,.,1.4%
CC(OC(=O)c1ccc(S(=O)(=O)N2CCCCC2)cc1)C(=O)NC1CCCCC1C (stereo not given),2.8%,.,3.9%,2.3%,6.7%,.
O=C(N/N=C1/CC2CCC1C2)c1cc2ccccc2cc1O (stereo not given),15.1µM*,.,-2.7%,15.6%,4.0%,.
COc1cccc(C(=O)O/N=C(\N)c2ccc([N+](=O)[O-])cc2)c1OC,10.7µM*,?,?,?,10.2%[1.84 µM],-4.1%
COc1ccc(Nc2cccccc2=O)cc1,?,1.6%,2.8%,28.9%,21.7%,-4.3%
Cc1cc(CN(C)C(=O)c2cc(COc3ccc(F)cc3Cl)on2)n[nH]1,16.9µM*,.,?,23.8%,?,-1.5%
Cc1ccc(/C=N/Nc2cccc(C(=O)O)c2)s1,0.953µM*,0.251µM*,?,0.0891µM*,0.0891µM*,1.9%
c1ccc2c(c1)oc1c(NCCN3CCOCC3)ncnc12,-12.1%,-4.4%,6.8%,14.1%,3.7%,0.5%
COc1ccc(-c2cc3cccc(OC)c3oc2=O)cc1,0.601µM*,.,?,0.447µM*,0.501µM*,.
SMILES,FLuc counter,SMN2 splice up,ELG1 genotoxic,NPC1 promoter act,Rab9 promoter act,Luc counter
COc1cccc(C(=O)n2c(SC)nc3cc4c(cc32)OCCO4)c1,13.5µM*,12.4%,13.2%,17.5%,21.4%,0.2%
CNc1ccc([N+](=O)[O-])cc1-c1nc2ccccc2[nH]c1=O,2.2%,.,-6.0%,15.8%,-1.0%,.
COc1ccccc1N1CCN(C(C)C(=O)Nc2ccc(S(=O)(=O)N3CCOCC3)cc2)CC1 (stereo not given),4.0%,-26.1%,-8.0%,-0.6%,-0.4%,1.9%
COc1cccc(NC(=O)c2ccccc2-c2nc(-c3ccc(Cl)cc3)no2)c1,13.5µM*,-1.5%,-3.2%,9.4%,9.5%,-1.3%
Cc1ccc(-c2cc(C(=O)N/N=C/c3c(C)nn(-c4ccccc4)c3C)n[nH]2)s1,10.7µM*,-71.2%,-5.1%,-12.3%,-15.2%,0.0%
Cc1cccc(-c2cc(C(=O)NCc3ccccn3)c3ccccc3n2)c1,8.49µM*,12.1%,-2.5%,8.8%,17.4%,0.9%
Cc1sc2nc(-c3cccs3)oc(=O)c2c1C,10.7µM*,.,3.4%,15.0%,-2.3%,.
Cn1ccnc1SCC(=O)c1cccc(Br)c1,15.1µM*,13.9%,?,17.7%,?,-7.9%
CC1Cc2ccccc2N1C(=O)CSc1nnc(-c2cccc(Cl)c2)o1 (stereo not given),-9.8%,.,.,.,.,.
O=C1N=C(N2CCCC2)S/C1=C\C=C\c1ccccc1,0.849µM*,.,1.64µM*,1.58µM*,0.562µM*,.
COc1ccc(Cn2c(O)c(C=Nc3ccc(OC)cc3)c3ccccc3c2=O)cc1,-2.3%,22.1%,0.8%,-7.6%,-0.8%,-3.0%
COc1ccc(-n2nc([N+](=O)[O-])c(=NCCCN3CCCC3=O)n2O)cc1,-1.5%,30.9%,?,?,1.58µM*,-3.3%
COCCn1c(C)cc(C(=O)CSc2nc3ccccc3s2)c1C,0.536µM*,-76.5%,?,0.355µM*,0.501µM*,-13.5%
O=C(/C=C/c1cccs1)Nc1nccs1,?,12.6µM*,18.3µM*,1.78µM*,2.24µM*,-14.2%
O=C1N=C(N2CCCCC2)S/C1=C\c1ccncc1,-9.0%,.,-5.6%,-4.4%,-6.1%,.
Cc1ccc(-n2nnc(-c3ccnc4ccccc34)n2)cc1,1.9µM*,.,13µM*,3.16µM*,4.47µM*,.
Cc1ccc(N(CC(=O)N2CCN(Cc3ccccc3)CC2)S(C)(=O)=O)cc1C,5.0%,.,-3.3%,0.1%,-3.2%,.
Cc1ccc(Cl)cc1NC(=O)CC1Sc2ccccc2NC1=O (stereo not given),-1.4%,-4.0%,.,.,.,.
CCC(=O)N/N=C/c1ccc(OS(=O)(=O)c2ccccc2)cc1,-0.5%,?,-1.8%,-2.3%,0.2%,-0.6%
Cc1ccc(NC(=O)c2ccc(OC(=O)COc3cccc(Cl)c3)cc2)cc1,?,25.1µM*,?,2.82µM*,2.82µM*,2.6%
Cc1c(C(=O)NCc2ccccc2Cl)sc2nc3n(c(=O)c12)CCCCC3,5.1%,.,.,.,.,.
COc1ccc(NS(=O)(=O)c2cccc(C(=O)NNC(=O)CNC(=O)c3ccco3)c2)cc1,-2.8%,.,2.5%,2.1%,6.9%,.

# Bioassay records from PubChem.
